Assay results: PubChem BioAssay (Tox21)
Records with an inconclusive call do not appear. Calls of active or inactive are those of the source. Calls come from the whole dose curve; as a rule, active = well fitted curve in the direction sought with a large enough effect in the repeat runs; inconclusive = weak or mixed curves; inactive = no such curve, though single readings can be large; an effect the other way counts as inactive or inconclusive.

Columns and labels:
[1] = molecular target: Cytochrome P450 2D6 (Homo sapiens) (UniProt P10635); assay: Cytochrome P450 Family 2 Subfamily D Member 6 (CYP2D6) small molecule antagonists: luciferase reporter qHTS assay (AID 1671196); note: nearly all actives have a fitted effect of over 50% in size
Method in brief: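 Read-out is luminescence from luciferin formed by CYP2D6 turnover of a proluciferin substrate, recorded as relative luminescence units. Reactions ran 1 h at room temperature after NADPH regeneration solution was added.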

[2] = molecular target: Cytochrome P450 2C19 (Homo sapiens) (UniProt P33261); assay: Cytochrome P450 Family 2 Subfamily C Member 19 (CYP2C19) small molecule antagonists: luciferase reporter qHTS assay (AID 1671197); note: nearly all actives have a fitted effect of over 65% in size
Method in brief: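 P450-Glo CYP2C19 screening system; proluciferin substrate; DMSO compound stocks; 10 min RT preincubation; NADPH regeneration, 1 h at 37C; luciferin detection reagent, 20 min RT; luminescence as RLU.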

[3] = molecular target: Cytochrome P450 2C9 (Homo sapiens) (UniProt P11712); assay: Cytochrome P450 Family 2 Subfamily C Member 9 (CYP2C9) small molecule antagonists: luciferase reporter qHTS assay (AID 1671198); note: nearly all actives have a fitted effect of over 50% in size
Method in brief: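 Enzyme-substrate mix preincubated with compound 10 min at room temperature; reaction started with NADPH regeneration solution, 1 h 37C. Luminescent luciferin product read after 20 min detection reagent.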

[4] = molecular target: Cytochrome P450 1A2 (Homo sapiens) (UniProt P05177); assay: Cytochrome P450 Family 1 Subfamily A Member 2 (CYP1A2) small molecule antagonists: luciferase reporter qHTS assay (AID 1671199); note: nearly all actives have a fitted effect of over 50% in size
Method in brief: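 P450-Glo CYP1A2, 1536-well qHTS: enzyme/proluciferin substrate + cpd (DMSO), 10 min RT; NADPH regen, 1 h RT; detection reagent, 20 min; luminescence, RLU.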

[5] = molecular target: Voltage-gated inwardly rectifying potassium channel KCNH2 (Homo sapiens) (UniProt Q12809); assay: Human Ether-a-go-go-Related Gene (hERG) channel small molecule antagonists: fluorescence cell-based qHTS assay (AID 1671200); note: nearly all actives have a fitted effect of over 50% in size
Method in brief: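 hERG-U2OS cells plated overnight at 37 C, loaded with FluxOR II dye 1 h at RT in dark; after 10 min, thallium stimulus added. Fluorescence (480/540 nm) read kinetically for 2 min at 1 s intervals.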

[6] = molecular target: Cytochrome P450 3A4 (Homo sapiens) (UniProt P08684); assay: Cytochrome P450 Family 3 Subfamily A Member 4 (CYP3A4) small molecule antagonists: luciferase reporter qHTS assay (AID 1671201); note: nearly all actives have a fitted effect of over 50% in size
Method in brief: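 P450-Glo CYP3A4 luminescent assay: compounds preincubated 10 min at room temperature with enzyme and proluciferin substrate, NADPH regeneration added, 1 h room-temperature reaction, stopped with luciferin detection reagent; luminescence read after 20 min. Ketoconazole positive control.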

Measured: Potency
Potency is the fitted concentration of half-maximal effect.

Cytochrome P450 2C9 (Homo sapiens), sequence (P11712 whole entry, looked up): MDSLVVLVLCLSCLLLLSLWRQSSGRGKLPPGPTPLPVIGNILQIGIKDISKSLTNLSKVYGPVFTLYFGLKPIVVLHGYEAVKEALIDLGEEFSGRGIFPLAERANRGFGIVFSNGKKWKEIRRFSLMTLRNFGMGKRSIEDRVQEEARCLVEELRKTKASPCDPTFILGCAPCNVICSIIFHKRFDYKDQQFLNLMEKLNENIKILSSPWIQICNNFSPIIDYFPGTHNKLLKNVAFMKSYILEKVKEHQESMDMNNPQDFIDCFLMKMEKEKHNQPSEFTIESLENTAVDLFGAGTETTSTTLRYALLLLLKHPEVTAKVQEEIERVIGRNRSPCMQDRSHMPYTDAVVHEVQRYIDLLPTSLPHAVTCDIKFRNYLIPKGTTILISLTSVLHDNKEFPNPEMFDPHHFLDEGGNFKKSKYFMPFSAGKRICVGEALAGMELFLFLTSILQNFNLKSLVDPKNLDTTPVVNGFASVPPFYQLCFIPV
Voltage-gated inwardly rectifying potassium channel KCNH2 (Homo sapiens), sequence (Q12809 whole entry, looked up): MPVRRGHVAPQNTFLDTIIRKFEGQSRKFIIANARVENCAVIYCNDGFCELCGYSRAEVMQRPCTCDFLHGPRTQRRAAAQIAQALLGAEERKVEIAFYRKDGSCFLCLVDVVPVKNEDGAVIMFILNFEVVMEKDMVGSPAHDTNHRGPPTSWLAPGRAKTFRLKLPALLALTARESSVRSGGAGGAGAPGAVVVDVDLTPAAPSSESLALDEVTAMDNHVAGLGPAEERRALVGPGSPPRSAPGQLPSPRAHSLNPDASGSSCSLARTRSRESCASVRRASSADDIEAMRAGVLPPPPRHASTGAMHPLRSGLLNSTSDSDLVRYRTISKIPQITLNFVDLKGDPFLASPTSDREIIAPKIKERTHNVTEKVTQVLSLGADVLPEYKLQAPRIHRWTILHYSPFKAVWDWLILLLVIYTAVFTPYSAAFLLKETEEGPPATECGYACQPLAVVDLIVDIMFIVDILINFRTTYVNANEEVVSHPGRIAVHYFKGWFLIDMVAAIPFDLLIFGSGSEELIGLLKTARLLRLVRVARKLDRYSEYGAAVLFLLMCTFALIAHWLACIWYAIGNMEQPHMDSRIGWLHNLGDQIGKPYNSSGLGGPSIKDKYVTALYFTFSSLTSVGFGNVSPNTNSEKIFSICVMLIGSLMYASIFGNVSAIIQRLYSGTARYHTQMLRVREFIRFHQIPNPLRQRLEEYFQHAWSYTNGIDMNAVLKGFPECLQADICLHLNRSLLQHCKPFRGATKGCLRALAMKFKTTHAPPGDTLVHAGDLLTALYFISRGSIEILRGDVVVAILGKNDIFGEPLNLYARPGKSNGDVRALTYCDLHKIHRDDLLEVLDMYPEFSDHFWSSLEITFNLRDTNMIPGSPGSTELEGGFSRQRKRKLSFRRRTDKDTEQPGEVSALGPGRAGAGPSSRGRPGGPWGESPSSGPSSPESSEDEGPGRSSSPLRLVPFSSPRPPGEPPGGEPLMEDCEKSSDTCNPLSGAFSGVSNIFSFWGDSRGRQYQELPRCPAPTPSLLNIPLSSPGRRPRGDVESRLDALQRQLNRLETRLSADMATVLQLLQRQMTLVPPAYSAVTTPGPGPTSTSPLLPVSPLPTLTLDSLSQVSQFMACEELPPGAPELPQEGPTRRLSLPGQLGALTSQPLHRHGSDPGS
Cytochrome P450 3A4 (Homo sapiens), sequence (P08684 whole entry, looked up): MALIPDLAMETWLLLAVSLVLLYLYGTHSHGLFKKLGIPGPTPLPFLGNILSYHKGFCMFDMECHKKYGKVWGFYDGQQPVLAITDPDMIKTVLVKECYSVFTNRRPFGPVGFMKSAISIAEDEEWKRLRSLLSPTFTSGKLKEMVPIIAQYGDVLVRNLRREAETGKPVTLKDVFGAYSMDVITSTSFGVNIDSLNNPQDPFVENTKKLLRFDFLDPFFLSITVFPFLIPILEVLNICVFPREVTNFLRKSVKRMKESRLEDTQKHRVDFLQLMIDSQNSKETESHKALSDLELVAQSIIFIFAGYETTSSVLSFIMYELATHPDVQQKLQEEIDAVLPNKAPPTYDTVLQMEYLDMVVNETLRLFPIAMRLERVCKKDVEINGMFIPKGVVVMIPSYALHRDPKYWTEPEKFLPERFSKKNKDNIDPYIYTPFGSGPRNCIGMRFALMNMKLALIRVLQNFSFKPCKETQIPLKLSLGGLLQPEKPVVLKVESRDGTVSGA
Cytochrome P450 1A2 (Homo sapiens), sequence (P05177 whole entry, looked up): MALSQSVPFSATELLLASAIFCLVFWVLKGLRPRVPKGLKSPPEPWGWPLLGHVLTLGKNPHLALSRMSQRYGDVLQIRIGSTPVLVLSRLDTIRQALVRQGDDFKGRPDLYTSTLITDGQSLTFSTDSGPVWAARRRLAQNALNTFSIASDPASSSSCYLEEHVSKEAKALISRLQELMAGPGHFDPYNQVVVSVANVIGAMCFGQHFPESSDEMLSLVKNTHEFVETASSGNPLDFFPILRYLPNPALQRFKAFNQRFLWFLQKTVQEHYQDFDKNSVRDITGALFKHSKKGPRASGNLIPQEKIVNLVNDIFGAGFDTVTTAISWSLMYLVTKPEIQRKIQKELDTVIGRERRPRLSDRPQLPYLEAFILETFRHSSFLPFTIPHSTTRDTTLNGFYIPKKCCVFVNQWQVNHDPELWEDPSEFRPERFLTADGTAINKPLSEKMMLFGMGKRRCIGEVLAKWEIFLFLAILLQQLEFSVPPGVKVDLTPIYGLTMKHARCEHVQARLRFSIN
Cytochrome P450 2C19 (Homo sapiens), sequence (P33261 whole entry, looked up): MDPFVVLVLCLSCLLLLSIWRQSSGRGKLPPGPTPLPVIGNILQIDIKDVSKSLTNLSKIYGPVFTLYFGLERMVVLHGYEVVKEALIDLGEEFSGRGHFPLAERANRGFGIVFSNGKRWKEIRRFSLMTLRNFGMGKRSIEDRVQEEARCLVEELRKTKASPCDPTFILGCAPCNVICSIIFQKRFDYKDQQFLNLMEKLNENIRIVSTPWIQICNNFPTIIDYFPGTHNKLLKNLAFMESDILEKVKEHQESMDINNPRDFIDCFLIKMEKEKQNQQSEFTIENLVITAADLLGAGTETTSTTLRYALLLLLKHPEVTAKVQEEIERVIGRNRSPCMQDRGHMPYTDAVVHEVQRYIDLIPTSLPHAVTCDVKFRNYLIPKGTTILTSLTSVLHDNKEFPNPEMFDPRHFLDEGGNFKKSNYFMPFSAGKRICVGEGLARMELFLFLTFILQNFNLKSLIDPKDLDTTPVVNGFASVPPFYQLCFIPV
Cytochrome P450 2D6 (Homo sapiens), sequence (P10635 whole entry, looked up): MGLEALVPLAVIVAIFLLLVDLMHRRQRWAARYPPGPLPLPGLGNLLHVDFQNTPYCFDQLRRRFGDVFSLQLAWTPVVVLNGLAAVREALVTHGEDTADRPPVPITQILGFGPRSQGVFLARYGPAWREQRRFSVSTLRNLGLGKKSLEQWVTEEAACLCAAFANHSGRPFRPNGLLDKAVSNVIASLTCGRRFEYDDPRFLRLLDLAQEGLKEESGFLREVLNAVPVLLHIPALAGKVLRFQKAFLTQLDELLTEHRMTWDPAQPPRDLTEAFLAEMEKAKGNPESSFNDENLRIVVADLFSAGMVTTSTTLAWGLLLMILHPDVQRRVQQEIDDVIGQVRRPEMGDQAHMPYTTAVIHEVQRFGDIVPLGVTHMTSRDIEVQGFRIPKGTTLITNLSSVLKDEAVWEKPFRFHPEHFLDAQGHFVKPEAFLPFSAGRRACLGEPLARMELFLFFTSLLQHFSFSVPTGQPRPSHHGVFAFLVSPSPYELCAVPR

CCCCCCCC/C=C\CCCCCCCCCCCC(=O)O
inactive: [1] | [2] | [3] | [4] | [5] | [6]

CC(=O)N/N=C/c1ccc([N+](=O)[O-])o1
inactive: [1] | [2] | [3] | [5] | [6]

Cc1ccc(CO)cc1
inactive: [1] | [2] | [3] | [5] | [6]
active: [4] 32.1 µM

C[C@@H]1CN(CCCn2c3ccccc3c3ccccc32)C[C@H](C)N1
inactive: [2] | [3]
active: [1] 0.389 µM | [5] 6.01 µM

CN(C)CCC=C1c2ccccc2C=Cc2ccccc21
inactive: [2] | [3] | [4] | [6]
active: [1] 6.17 µM

C1COC1
inactive: [1] | [2] | [3] | [4] | [5] | [6]

Cc1cc(C)c(N)cc1C
active: [1] 22.4 µM | [2] 7.94 µM | [3] 35.5 µM | [4] 0.708 µM | [6] 35.5 µM
inactive: [5]

CC1=C(Br)C(=O)C(Br)=C/C1=C(/c1ccccc1S(=O)(=O)O)c1cc(Br)c(O)c(Br)c1C
inactive: [5]
active: [1] 21.6 µM | [2] 27.2 µM | [3] 15.3 µM | [4] 19.2 µM | [6] 24.2 µM

C/C=C/C=C/C=O
inactive: [1] | [2] | [3] | [4] | [5] | [6]

CC(=O)Nc1cc(S(=O)(=O)O)cc2cc(S(=O)(=O)O)c(N=Nc3ccccc3)c(O)c12
active: [1] 35.6 µM | [2] 39.9 µM | [3] 35.6 µM
inactive: [5]

Clc1ccc(Nc2nnc(Cc3ccncc3)c3ccccc23)cc1
active: [1] 17.4 µM | [2] 2.19 µM | [3] 1.55 µM
inactive: [5]

O=C(O)CCC(=O)C(=O)O
active: [1] 71 µM
inactive: [2] | [3] | [4] | [5] | [6]

COc1ccccc1NC(=O)c1cc2ccccc2cc1O
active: [2] 11.2 µM | [3] 22.4 µM | [4] 1.78 µM | [6] 28.3 µM
inactive: [1] | [5]

O=C(O)c1ccc(OCCCOc2ccc(C(=O)O)cc2)cc1
active: [1] 8.71 µM
inactive: [2] | [3] | [4] | [5] | [6]

COC(=O)CCS
active: [2] 70.4 µM
inactive: [1] | [3] | [5] | [6]

COC(=O)c1nc(Cl)c(Cl)nc1N
inactive: [1] | [2] | [3] | [5] | [6]

CC1(C)S[C@@H]2[C@H](NC(=O)C(c3ccccc3)S(=O)(=O)O)C(=O)N2[C@H]1C(=O)O (stereo partly specified)
inactive: [1] | [2] | [3] | [5] | [6]

O=C=Nc1ccc(Cl)c(Cl)c1
active: [3] 39.3 µM | [6] 31.2 µM
inactive: [1] | [2] | [5]

COc1cc(C(=O)NCCCCCC(=O)O)cc(OC)c1OC
inactive: [1] | [2] | [3] | [5] | [6]

Cc1ccco1
inactive: [2] | [3] | [5] | [6]
active: [1] 34.8 µM

O=C1c2ccccc2C(=O)N1CCc1noc(-c2ccc(CN3CCCCCC3)s2)n1
active: [1] 8.19 µM | [2] 8.19 µM | [3] 20.6 µM | [5] 20.1 µM | [6] 0.231 µM

COC(=O)CS
inactive: [1] | [2] | [3] | [5] | [6]

Cc1cscn1
inactive: [1] | [2] | [3] | [5] | [6]

C=COCC(C)C
inactive: [1] | [2] | [3] | [5] | [6]

CCc1ccccc1
inactive: [1] | [2] | [3] | [5] | [6]

CC(O)c1ccccc1 (stereo unspecified)
inactive: [1] | [2] | [3] | [5] | [6]

C[C@H]1C[C@H](O)c2ccsc2S1(=O)=O
inactive: [1] | [2] | [3] | [5] | [6]

O=C(OC(=O)c1ccccc1)c1ccccc1
inactive: [1] | [2] | [3] | [5] | [6]

O=[N+]([O-])c1cc(C2CCCCC2)c(O)c([N+](=O)[O-])c1
active: [1] 31.6 µM | [2] 39.8 µM | [3] 8.91 µM
inactive: [5] | [6]

O=C1NCCN1CCO
inactive: [1] | [2] | [3] | [5] | [6]

Cc1ccc(C(C)(C)O)cc1
inactive: [1] | [2] | [3] | [5] | [6]

CCCCCCC(C)(C)C(=O)O
active: [2] 71 µM | [3] 31.7 µM
inactive: [1] | [5] | [6]
